# Test results: PubChem BioAssay (NCI)
# The panel holds about 83,000 compounds, 20% with a hit somewhere; the sample as a whole holds those more often.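 The endpoint reported here, percent growth, reads 100 for growth as untreated, 0 for no net growth and -100 for all cells dead.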 A number with no mark means an inactive call. Calls of active or inactive are those of the source. The calls were made as follows: active = growth percent below 10; inactive = the rest.
# Tested on: SF-268 CNS
# Assay: NCI-60 one-dose screen, 48 h (100 = growth as untreated, 0 = no growth, -100 = all killed)
# Conditions: 10 µM unless noted
row,SMILES,growth
1,O=C1/C(=C/c2ccc(Oc3ccccc3)cc2)N=C(c2ccccc2)N1CCc1cccs1,80.8%
2,O=C1/C(=C/c2ccc(Cl)cc2)N=C(c2ccccc2)N1CCc1cccs1,74.7%
3,COc1ccc(Sc2ccc3[nH]c(=O)nc(N)c3c2)cc1,107%
4,COc1cc(C(=O)N(C(C)C)C2CCCCC2)cc(OC)c1OC,98.1%
5,COc1ccc(C2OCC(C)(C)CO2)cc1OC,101%
6,O=C(NCc1ccco1)C1CCN(S(=O)(=O)c2ccc(Cl)cc2)CC1,37.1%
7,COc1ccc(-c2csc3c2-n2cccc2C3=O)cc1O,13%
8,COC(=O)[C@@H]1CCCN1C(=O)[C@@H]1CCCN1C(=O)[C@@H](Cc1c[nH]c2ccccc12)NC(=S)Nc1cc(C(F)(F)F)cc(C(F)(F)F)c1,58%
9,CCN1C(=O)C2(Nc3ccccc3S2)c2cc(C)ccc21 (centres undefined),98.2%
10,Cc1nc(-c2ccccc2)cc2c(O)c(C(=O)N/N=C/Cc3ccccc3)[nH]c(=O)c12,103%
11,O=S(=O)(/N=C1C=C/C(=N\S(=O)(=O)c2ccccc2)c2ccccc2\1)c1ccccc1,104%
12,CCCOC(=O)c1ccc2c(c1)[N+](=O)C(C(=O)c1ccccc1)=C(C(F)(F)F)[N+]2=O,-81.4% (active)
13,CCCN(CCC)c1ccc(/C=C/c2ccc3cc(OCC)ccc3n2)cc1,90.7%
14,COc1cccc(C2CC(=O)Nc3cc4c(cc32)CCC4)c1OC (centres undefined),66.2%
15,CC1SC(c2ccc(Cl)cc2)N(CCc2cccs2)C1=O (centres undefined),14.3%
16,O=C(O)c1ccccc1Oc1cc(-c2ccco2)nc(OCCBr)n1,98.7%
17,COc1ccccc1/C=C/C(=O)/C=C/c1ccccc1O,1.68% (active)
18,COc1cc(/C=C/C(=O)C(=Cc2ccc(F)c(F)c2)C(=O)/C=C/c2ccc(O)c(OC)c2)ccc1O,20%
19,CC1(C)CC(=O)C2=C(C1)Nc1cc3c(cc1C2c1ccc(F)cc1)OCO3 (centres undefined),92.5%
20,Nc1nc(N)c(C=Nc2ccc(Br)cc2)c(Nc2ccc(Br)cc2)n1,81%

row,SMILES,growth
1,COc1cc(/C=C2\C(=O)Nc3ccccc32)cc(OC)c1O,78.3%
2,Brc1ccccc1Nc1ccc2nnc(-c3ccncc3)n2n1,99.4%
3,O=C(Nc1nc2ccccc2[nH]1)C(=O)Nc1nc2ccccc2[nH]1,102%
4,COc1ccc(C2SC(C)C(=O)N2CCc2cccs2)cc1OC (centres undefined),89.2%
5,Oc1ccc(Cl)cc1CNc1nc2ccccc2[nH]1,-39.7% (active)
6,CCOC(=O)c1c(-c2cc(OC)c(OC)c(OC)c2)csc1N,94.5%
7,COc1cc(C2CC(=O)Nc3c2ccc2ccccc32)cc(Br)c1OC (centres undefined),42.5%
8,Cc1ccc(-c2nnc(COc3ccc(-c4nnc(N)s4)cc3)o2)cc1,79.6%
9,COc1cc(/C=C2\C(=O)N(c3c(Cl)cccc3Cl)c3ccccc32)cc(OC)c1O,40.9%
10,COC(=O)[C@H]1CCCN1C(=O)[C@H]1CCCN1C(=O)[C@@H](Cc1c[nH]c2ccccc12)NC(=S)Nc1cc(C(F)(F)F)cc(C(F)(F)F)c1,36.1%
11,COc1ncnc2c1ncn2C/C(Br)=C(\Br)CCl,11.6%
12,COc1cc(CNCCN2C(=O)c3ccc4c5c(ccc(c35)C2=O)C(=O)N(CCNCc2cc(OC)c(OC)c(OC)c2)C4=O)cc(OC)c1OC,-46.8% (active)
13,O=C1CN2CCC1C/C2=C\c1ccnc2c(Cl)cccc12 (centres undefined),101%
14,O=C1OCC2=C1C(c1ccc3c(c1)OCO3)CC(=O)N2c1cccc(Cl)c1 (centres undefined),110%
15,Cc1ccc(C2SCC(=O)N2NC(=O)c2[nH]c3ccc(F)cc3c2-c2ccccc2)cc1 (centres undefined),93.4%
16,O=C(Nc1ccccc1)Oc1cccc2cccnc12,87.6%
17,CCOC(=O)c1sc(NC(=O)CN2CCC(Cc3ccccc3)CC2)nc1C,106%
18,CN([N-]C(=O)CC(=O)[N-]N(C)C(=S)c1ccccc1)C(=S)c1ccccc1.[Cu+2],-67.3% (active)
19,Clc1cccc(Cl)c1Nc1ccc2nnc(-c3ccncc3)n2n1,107%
